# Measured values as given in the supplement of paper PMC7156485.
# Counter-ions that a name gives are not always drawn. ± gives the standard deviation of the averaged measurements.
# What was measured:
# Conditions in all cases: concentration: 10 µM; 24 h
# HCC1569 [1] = assay: cell number relative to DMSO (% of DMSO); higher = more cells (less growth inhibition / toxicity)
# How it was run: (§1)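 HCC1569 and TDF cells were seeded at 800 per well in 384-well plates in RPMI with 10% FBS and treated with compounds at 10 µM for 24 h at 37 °C, in triplicate. After fixation in 3.7% formaldehyde, cells were stained with a rabbit anti-H1.0 antibody, an AlexaFluor 647 secondary and DAPI, and six fields per well were imaged at ×10. H1.0 nuclear intensity or cell number is given as percent of the plate control, using the median of replicates, with HCC1569 values smoothed for positional effects.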
# TDF [2] = assay: as above
# How it was run: as §1
# TDF [3] = assay: H1.0 immunofluorescence intensity relative to DMSO (% of DMSO); higher = stronger H1.0 induction, active = 120 or more
# How it was run: as §1
# HCC1569 [4] = assay: H1.0 immunofluorescence intensity relative to DMSO (% of DMSO); higher = stronger H1.0 induction, active = 140 or more
# How it was run: as §1
# 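Throughout, for H1.0 immunofluorescence intensity relative to DMSO: TDF is a line of transformed human dermal fibroblasts of mesenchymal origin.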
# 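Throughout, for cell number relative to DMSO: TDF denotes transformed human dermal fibroblasts of mesenchymal origin.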
Structure (SMILES),cell number (HCC1569 [1]),cell number (TDF [2]),H1.0 immunofluorescence intensity (TDF [3]),H1.0 immunofluorescence intensity (HCC1569 [4])
NCC(CC(=O)O)c1ccc(Cl)cc1 (racemic),99.3,112,94.3 (inactive),99.1 (inactive)
CCCCC(C#N)(Cn1cncn1)c1ccc(Cl)cc1 (centres undefined) [Myclobutanil],104,92.6,102 (inactive),102 (inactive)
Cl.c1ccc(C2CC2)c(OCC2=NCCN2)c1 [Cirazoline hydrochloride],102,109,90.7 (inactive),87.7 (inactive)
COc1ccc2c(c1)C(=Cc1cnc[nH]1)C(=O)N2,72.4,49.2,98.1 (inactive),107 (inactive)
Br.COC(=O)C1=CCCN(C)C1,102,112,89.8 (inactive),82.8 (inactive)
"CCCCCC=CCC=CCC=CCC=CCCCCCC(=O)NCCO [Anandamide (22:4,n-6)]",102,104,102 (inactive),98.3 (inactive)
CN1C2CCC1CC(OC(=O)C(CO)c1ccccc1)C2.CN1C2CCC1CC(OC(=O)C(CO)c1ccccc1)C2.O.O=S(=O)(O)O (centres undefined) [Atropine sulfate],102,,91.8 (inactive),85.2 (inactive)
CCN1CC2(C)CCC(OC)C34C2C(OC(C)=O)C2(OCOC25CC(OC)C2CC3(O)C5C2OC)C14 (centres undefined) [Deltaline],105,104,98.2 (inactive),96.9 (inactive)
Cl.N[C@@H](CCl)C(=O)O [beta-Chloro-L-alanine hydrochloride],101,97.8,92.7 (inactive),91.9 (inactive)
CC(C)N(CCC(C(N)=O)(c1ccccc1)c1ccccn1)C(C)C.O=P(O)(O)O (centres undefined),99.8,101,103 (inactive),102 (inactive)
C[N+]1(C)CCOC(O)(c2ccc(-c3ccc(C4(O)C[N+](C)(C)CCO4)cc3)cc2)C1.[Br-].[Br-] (centres undefined) [Hemicholinium-3],100,106,92 (inactive),87.8 (inactive)
S=C(NC1CCCCC1)N1CCC(c2cnc[nH]2)CC1 [Thioperamide maleate],104,100,99.8 (inactive),94.7 (inactive)
"COC(=O)C1(O)CC2OC1(C)n1c3ccccc3c3c4c(c5c6ccccc6n2c5c31)C(=O)NC4 (centres undefined) [K-252a, Nocardiopsis sp.]",33.7,2.54,,75.8 (inactive)
CCCN1CCCC(c2cccc(C#N)c2)C1.Cl (stereo not drawn) [S(-)-DS 121 hydrochloride],100,96.1,92.4 (inactive),84.5 (inactive)
CC(C)(C)NCC(O)c1cc(Cl)c(N)c(Cl)c1 (centres undefined) [Clenbuterol],99.5,103,95.2 (inactive),118 (inactive)
Cl.FC(F)(F)c1cccc(C2=CCN(CCc3ccc4ccccc4c3)CC2)c1,109,96.7,96.3 (inactive),100 (inactive)
O=c1[nH]c2ccccc2n1C1CCN(CCCC(c2ccc(F)cc2)c2ccc(F)cc2)CC1 [Pimozide],81.2 ± 11,90.7 ± 1.7,107 (inactive),144 (active)
CCC1(C2=NCCN2)Cc2ccccc2O1.Cl (centres undefined) [Efaroxan hydrochloride],103,105,93.1 (inactive),94 (inactive)
O=C(O)CC[N+](=O)[O-] [3-Nitropropionic acid],103,109,89.6 (inactive),84.9 (inactive)
COc1ccc2c(c1O)-c1cccc3c1C(C2)N(C)CC3.Cl (stereo not drawn) [R(-)-Apocodeine hydrochloride],103,89.9,97.6 (inactive),87.5 (inactive)
Cl.NNC(N)=O [Semicarbazide hydrochloride],102,111,89 (inactive),108 (inactive)
COc1ccc2c(c[n+](C)c3c4cc5c(cc4ccc23)OCO5)c1OC.[Cl-] [Chelerythrine chloride],55.4,0.93,,157 (active)
CN1C2CCC1CC(OC(=O)C(CO)c1ccccc1)C2.CN1C2CCC1CC(OC(=O)C(CO)c1ccccc1)C2.O=S(=O)(O)O (centres undefined) [Atropine sulfate],,,91.7 (inactive),88.9 (inactive)
CCS(=O)(=O)Nc1cccc(C(=C2CCCCC2)c2cnc[nH]2)c1,99.6,101,94.6 (inactive),92.5 (inactive)
COc1cc2c(cc1O)CCNC2C (centres undefined) [Salsoline],100,104,91 (inactive),95.5 (inactive)
"CCc1c(C(=O)OC)ncc2[nH]c3cc(OC)c(OC)cc3c12 [Methyl 6,7-dimethoxy-4-ethyl-beta-carboline-3-carboxylate]",95.8,99.5,88.1 (inactive),130 (inactive)
